The results in this text go back to PubChem BioAssay (NCI).

About 83,000 compounds went through this panel and 20% of them were active in at least one assay; those are over-represented in the sample as a whole.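 Single-concentration screen, 48 h exposure, 96-well plates. Endpoint: percent growth. Below 10 = active.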 The source made the active and inactive calls.

The subject of the first assay is T-47D breast. The assay is described as follows: NCI-60 one-dose screen, 48 h (100 = growth as untreated, 0 = no growth, -100 = all killed). To be noted: 10 µM unless noted.
As to `Cc1ccc(S(=O)(=O)c2nc(-c3ccccc3)oc2Sc2nc3ccccc3s2)cc1`, the growth is 62.7% (inactive).

For the compound `CCCn1cnc2c(c1=N)C(c1ccc(F)cc1)c1sc3c(F)cccc3c1O2` (configuration not stated), the growth is 53.9% (inactive).

For `CN1C(=O)/C(=C2\SC(=Nc3ccccc3)N(Nc3ccccc3)C2=O)c2ccccc21`, the growth was 82.2% (inactive).

The subject of another assay is BT-549 breast. The assay is described as above. The conditions noted are these: 10 µM unless noted.
With `OCCNCCNC(Cc1ccc(Cl)cc1)c1ccccc1` (configuration not stated), the growth is 79.7% (inactive).

With `CC1=C(C(=O)Nc2nc(-c3ccc(Cl)cc3)cs2)[C@H](c2ccc(O)cc2)NC(=O)N1`, the growth was 90.4% (inactive).

With `O=C(N/N=C\c1cccc([N+](=O)[O-])c1)N/N=C/c1cccc([N+](=O)[O-])c1`, the growth is 108% (inactive).

As for `CC1C(/C=N/NC(N)=S)C(C#N)(C#N)C1(C#N)C#N` (configuration not stated), the growth was 110% (inactive).

For the compound `CN(C)CCCNC(=O)c1cncnc1Nc1ccc(OCc2cccc(F)c2)c(Cl)c1`, the growth is 53.6% (inactive).

On to `C=C1C(=O)O[C@H]2[C@H]1CC/C(COC(=O)/C=C\C(=O)NCc1ccc(Cn3c(=O)sn(CCCl)c3=O)cc1)=C\CC[C@@]1(C)O[C@@H]21`, for which the growth was 85.5% (inactive).

Regarding `CC1(C)OB(O)c2cc(-c3nc4ccc5[nH]ncc5c4c4c3CCCC4)ccc21`, the growth was 74.9% (inactive).

Regarding `N=C(N)c1ccc(-c2ccc(-c3ccccc3)s2)cc1`, the growth was 90.6% (inactive).

Turning to `COc1ccc(CCN(CC(=O)N(CC(N)=O)C2CCC[C@@H]2OCc2ccccc2)C(=O)CN(C(=O)CN(CCc2ccc(Cl)cc2)C(=O)CN(C(=O)CN(C)Cc2ccccc2F)[C@H](C)C2CCCCC2)[C@H](C)C2CCCCC2)cc1OC` (some centres not stated), the growth is 47.3% (inactive).

For the compound `Cc1nnc(-c2ccc3c(c2)nc(/C=C/c2ccccc2)n3C2CCCCC2)o1`, the growth is 81% (inactive).

As for `Nn1c(=O)c(=O)[nH]c2c(cnn2-c2ccccc2)c1=O`, the growth is 114% (inactive).

In the case of `O=C(O)[C@@H](Cc1ccc2ccccc2c1)NC(=O)n1c2ccccc2c2ccccc21`, the growth is 11.3% (inactive).

As for `C=CCC(CCCC)(C(=O)OCC)C(=O)OCC`, the growth was 96.7% (inactive).

Turning to `C#COc1cccc(Nc2ncnc3cc(NC(=O)[C@@H](C)Cl)ccc23)c1`, the growth was 22.2% [6.25 µM] (inactive).

With `CC(C)CCN(CCC(C)C)CC(O)c1cc2c(c3ccccc13)CCCC2` (configuration not stated), the growth is 103% (inactive).

For `O=C(CSc1nnc(-c2cc(-c3ccccc3)nc3ccccc23)n1-c1ccccc1)Nc1ccc(C(=O)/C=C/c2ccc(Cl)cc2)cc1`, the growth is 92.4% (inactive).

Take `CCCCNC(=O)Oc1ccc(/C(=C(/C)Cc2ccc(OC)cc2)c2ccc(OCCN3CCCCCC3)cc2)cc1`: the growth was 93.2% (inactive).

Consider `O=C1C(Nc2ccccn2)=C(I)C(=O)c2ncccc21`, for which the growth is -68.5% (active).

`Cn1cc(-c2csc(-c3c[nH]c4ccc(F)cc34)n2)c2ccnc(Cl)c21`: the growth is 78.2% (inactive).

Take `CC(C)(C)c1cc(Cl)c(O)c(CNCCO)c1`: the growth was 109% (inactive).

Turning to `Oc1c(CN2CCCC2)cc(CSCc2ccccc2)c2cccnc12`, the growth was 28.5% (inactive).

`O=C(CCSc1nnc2n(Cc3ccccc3)c(=O)c3c4c(sc3n12)CCCC4)N1CCN(c2ccccc2)CC1`: the growth was 99.5% (inactive).

With `O=c1c2c3c(sc2n2c(-c4cc(-c5ccccc5)no4)nnc2n1Cc1ccccc1)CCCC3`, the growth was 91.9% (inactive).

For the compound `CCOC(=O)C1=C(C)/C(=C\c2[nH]c(C)c(C(=O)OCC)c2C)N=C1C`, the growth was 98.1% (inactive).

As for `NS(=O)(=O)c1ccc(C(=O)NN2C(=O)c3c(Br)c(Br)c(Br)c(Br)c3C2=O)cc1`, the growth is 106% (inactive).

For the compound `CCN(CC)CCN1C(=O)c2c(c(C)c3c(oc4ccc(OC)cc43)c2C)C1=O`, the growth is 116% (inactive).

`COc1cc(Cl)c(C)cc1NC(=O)c1cc2ccccc2cc1O`: the growth was 22.9% (inactive).

`COc1cc(NC(=O)c2cncnc2Nc2ccc3c(ccn3Cc3ccccn3)c2)cc(OC)c1`: the growth was 34.9% (inactive).

For the compound `CCCCNc1nnc2n(Cc3ccccc3)c(=O)c3c4c(sc3n12)CCCC4`, the growth is 56.3% (inactive).

In the case of `C=CCOC(=O)C1=C(C)N(CC)C(=O)NC1c1c(Cl)n(C)c2ccccc12` (configuration not stated), the growth was 102% (inactive).

As to `CNC1=CC(=O)c2c(C(=O)OC)c(C)[n+]([O-])c(C)c2C1=O`, the growth was 88.3% (inactive).

With `O=C(/C=C/c1ccc(Oc2ccc(Br)cc2)cc1)c1ccc(Br)cc1`, the growth is 110% (inactive).

`CC(=O)/C(=C/c1ccc([N+](=O)[O-])cc1)C(=O)c1ccccc1`: the growth was 89.8% (inactive).

For `COc1ccc2[nH]cc(-c3nc(-c4c[nH]c5c(Cl)nccc45)cs3)c2c1`, the growth was 51.3% (inactive).
